Laboratory results as given in PMC4336329 (PLoS ONE, 2015).
Screen size: about 310,000 compounds; about 14,000 (4.5%) showed an effect of 50% or more. Effects have a minus sign here. The entries come from a sample that favours strong results as a whole.

Biological target: human ether-à-go-go-related gene (hERG) potassium channel (human, UniProt Q12809)
Assay: primary screen, population patch clamp on CHO cells stably expressing hERG; higher = less effect of the substance
Method: Briefly, Chinese hamster ovary (CHO) cells stably expressing the hERG channel were dislodged from tissue culture flasks and dispensed into PPC plates. […] During the recording, background leak currents were estimated by a 100 ms step to -80 mV from an initial holding potential of -70 mV and subtracted from the subsequent current measurement. The campaign was conducted in two phases using slight differences in recording protocol. In the first phase, the initial voltage pulse used a 100 ms step to -30 mV from a holding potential of -70 mV, a 2 s conditioning step to +25 mV, and a 2 s test step to -30 mV. During the second phase of the screen, the potential during the conditioning step was raised to +45 mV. In both phases of the campaign, a secondary voltage pulse was applied using the same parameters as the second phase initial pulse. The initial and secondary pulses were applied in the absence of compound, and upon application of 1 μM and 10 μM test concentrations. […]
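Note: peak tail current of the secondary pulse compared with the same well before compound.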

Sequence of human ether-à-go-go-related gene (hERG) potassium channel (Q12809 whole entry, looked up): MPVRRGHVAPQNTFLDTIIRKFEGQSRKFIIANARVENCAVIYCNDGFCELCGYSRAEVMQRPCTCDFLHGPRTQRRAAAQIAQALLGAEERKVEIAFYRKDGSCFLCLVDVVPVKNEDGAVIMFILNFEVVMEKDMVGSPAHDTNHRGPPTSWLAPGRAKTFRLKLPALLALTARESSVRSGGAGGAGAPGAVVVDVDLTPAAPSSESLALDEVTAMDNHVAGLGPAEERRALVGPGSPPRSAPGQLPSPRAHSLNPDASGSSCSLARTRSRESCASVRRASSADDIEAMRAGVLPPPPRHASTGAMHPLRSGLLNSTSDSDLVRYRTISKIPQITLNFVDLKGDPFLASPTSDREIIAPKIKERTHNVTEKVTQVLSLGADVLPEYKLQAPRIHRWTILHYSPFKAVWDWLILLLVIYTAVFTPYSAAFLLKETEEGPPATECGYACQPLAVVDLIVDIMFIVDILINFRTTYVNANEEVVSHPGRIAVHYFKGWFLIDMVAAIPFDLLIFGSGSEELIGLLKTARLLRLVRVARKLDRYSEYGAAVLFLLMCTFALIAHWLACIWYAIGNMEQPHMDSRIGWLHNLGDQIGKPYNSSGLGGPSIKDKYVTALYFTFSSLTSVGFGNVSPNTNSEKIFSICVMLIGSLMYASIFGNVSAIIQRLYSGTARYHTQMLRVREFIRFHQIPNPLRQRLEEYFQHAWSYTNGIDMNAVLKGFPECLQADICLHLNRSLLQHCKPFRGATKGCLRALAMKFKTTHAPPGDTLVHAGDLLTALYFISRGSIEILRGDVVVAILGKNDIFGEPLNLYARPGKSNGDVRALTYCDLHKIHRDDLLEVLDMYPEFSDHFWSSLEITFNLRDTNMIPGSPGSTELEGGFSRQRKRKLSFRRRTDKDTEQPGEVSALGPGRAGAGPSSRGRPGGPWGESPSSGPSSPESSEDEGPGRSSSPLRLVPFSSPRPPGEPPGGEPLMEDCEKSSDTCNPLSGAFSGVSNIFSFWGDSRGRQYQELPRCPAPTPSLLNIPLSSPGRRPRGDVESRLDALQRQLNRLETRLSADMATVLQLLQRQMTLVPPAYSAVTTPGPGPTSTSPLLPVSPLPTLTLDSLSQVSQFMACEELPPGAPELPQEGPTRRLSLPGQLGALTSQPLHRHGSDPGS

Compound	hERG current change (%, negative = inhibition) at 10uM [%]
CCOC(=O)c1c(NCC2CCCO2)c2ccccc2[nH]c1=O (centres unmarked)	0.695
C=CCn1c(C2CC(=O)N(c3ccc(C)cc3)C2)nc2ccccc21 (centres unmarked)	-58.4
Cl.O=C(OC[C@@H]1CCCN2CCCC[C@H]12)c1cc2ccccc2oc1=O	-50.1
CC(C)n1cc(CN2CCCC(C(=O)Nc3cccc(-c4cc5ccccc5[nH]4)c3)C2)cn1 (centres unmarked)	-46.3
C=CCc1cccc(/C=N/NC(=O)COc2ccc(-n3cnnn3)cc2)c1O	11.3
Cc1ccc(-c2nn(-c3cccc(F)c3)cc2CNCc2cccnc2)o1	-51.6
CCCN(C(=O)c1cc(Cl)nc2ccccc12)C1CCS(=O)(=O)C1 (centres unmarked)	9.75
CCN(Cc1ccccc1OC)CC1CCCN(CCc2cccc(OC)c2)C1 (centres unmarked)	-43.6
CCC(C)(C)n1nnnc1C(c1ccccc1OC)N1CCSCC1 (centres unmarked)	-24.1
CSc1ccc(C(=O)N2CCC(CCC(=O)NC3CC3)CC2)cc1	-30.8
Cc1ccc(NNC(=O)c2ccno2)c(C)c1	11.1
CC(O)CNCCCOc1ccc(Cl)cc1C(C)(C)C.O=C(O)C(=O)O (centres unmarked)	-15.9
Cl.Nc1ccc2c(c1)oc1ccccc12	4.15
CC(=O)NNc1nc(-c2ccccc2)c2cc(Br)ccc2n1	5.01
Cl.c1ccc2c(NCC3CCCO3)nc(N3CCOCC3)nc2c1 (centres unmarked)	-49.5
CCCCCCCNC(=O)C1(CC2CC(c3ccccc3)=NO2)CCN(C(=O)c2ccccc2)CC1 (centres unmarked)	-70.9
N#CCSc1nnc(-c2ccccc2O)n1CCc1ccccc1	-10.7
Br.COc1ccc(C2=CSC3=NCCN23)cc1OC	-6.58
O=c1c2ccccc2nc(N2CCCC2)n1-c1ccccc1	10.7
CCCn1nc(Oc2nc(NCC)nc(NC(C)C)n2)ccc1=O	1.01
O=C(N/N=C/c1coc2ccccc2c1=O)c1cccc([N+](=O)[O-])c1	26.8

Compound	hERG current change (%, negative = inhibition) at 10uM [%]
CCN(CC)CC(=O)n1c2c(c3ccccc31)CCCC2	-34.2
CC1Cc2nc(SCC(=O)Nc3nc4ccccc4s3)n(C)c(=O)c2S1 (centres unmarked)	-20.1
Fc1cccc(CSc2nnc3ccc(-c4ccncc4)nn23)c1	-60.4
Cc1ccc(OCCC(=O)Nc2ccc(F)c(F)c2)cc1	-5.62
Cc1ccc(C2=NS(=O)(=O)N(C)C(C(=O)NCc3cccs3)=C2)cc1	-8.57
O=[N+]([O-])c1ccc(NCc2ccncc2)cc1	-3.55
Cc1occc1C(=O)NNC(=O)c1ccccc1F	13
Clc1nc(NCc2ccco2)nc(N2CCCCC2)n1	33.5
CCn1nc(C)c(CN2CCN(Cc3ccc(OC)c(C)c3C)C(CCO)C2)c1C (centres unmarked)	-45.8
Cc1cc(C)n(-c2ccc(C(=O)OCC(=O)Nc3ccc([N+](=O)[O-])cc3)cc2)n1	-10.6
COc1cccc(-c2nc(CS(=O)(=O)CC(=O)Nc3cc(C)ccc3C)c(C)o2)c1	7.02
O=C(CSc1nc(-c2ccccc2)cs1)N1CCN(C(=O)c2ccco2)CC1	-60.6
COc1cc(/C=N/NC(=O)c2ccccn2)ccc1OC(=O)c1ccc(Br)cc1	1.06
Cc1cc(Cl)c2oc(C(=O)N3CCN(C(=O)c4ccco4)CC3)c(C)c2c1	-53.9
Cn1c(CN2CCCC2)nc2cc(NS(=O)(=O)c3ccc(Cl)cc3)ccc21	-61.7
Cc1ccc2cc3cc(C(=O)N4CC(C)CC(C)C4)oc3nc2c1 (centres unmarked)	1.38
CN(Cc1ccccc1OCCO)CC1CCCN(CCc2ccc(Cl)cc2)C1 (centres unmarked)	-66.9
CCN(CC(=O)NCc1ccc(Cl)cc1)C(=O)COc1cccc(Cl)c1	-73.5
Cc1cc2ccccc2c(=O)[nH]1	16.5
CC(=O)N(CN1C(=O)C2CC=CCC2C1=O)c1cccc(Cl)c1 (centres unmarked)	-5.31
Cl.O=C(COc1ccccc1F)NC1CCN(Cc2ccccc2)CC1	-38.5

Compound	hERG current change (%, negative = inhibition) at 10uM [%]
O=C(c1cnccn1)N1CCN(C/C=C/c2ccccc2)CC1	-16.6
CC(=O)c1cccc(Nc2cc(C)nc3c(C)cccc23)c1.Cl	-72.8
CN1CCN(S(=O)(=O)c2cccc([N+](=O)[O-])c2)CC1	18.7
CCOc1ccc(NC(=O)CN(C)C(=O)Cc2ccsc2)cc1OCC	-11.2
Cl.c1ccc(CNc2nc3ccccc3n2CCN2CCOCC2)nc1	-15.5
COc1ccc(C(=O)Nc2ccc3ccccc3n2)c(OC)c1OC	17.8
CCN(CC)CC#CCC(O)(c1ccccc1)C1CCCC1.Cl (centres unmarked)	-11.7
CCC1CCCCN1CCCNC(=O)CN1C(=O)CSc2ccc(S(=O)(=O)N3CCC(C)CC3)cc21 (centres unmarked)	-9.76
Cc1nc(C(=O)Nc2ccc(F)cc2)nn1-c1ccc([N+](=O)[O-])cc1	-67.4
CCN1CCN(C(=O)COc2cc(=O)n(CC)c3ccccc23)CC1	-2.67
CN1CCN(C(CNC(=O)c2ccc(Br)o2)c2ccc(F)cc2)CC1 (centres unmarked)	-17.5
COc1ccccc1C(=O)NCCSCc1c(F)cccc1Cl	-15.4
CCOc1ccc(C(=O)CCC(=O)N2CCN(S(=O)(=O)c3cccc(F)c3)CC2)cc1	-30.7
COc1ccc(Br)cc1CNCC1CCCO1 (centres unmarked)	5.7
Oc1ccc(/C=N/Nc2nccnc2Cl)c(O)c1	0.455
O=c1ccc(Cl)cn1Cc1ccccc1F	5.34
C=CCn1c(SCC(=O)Nc2ccc(S(N)(=O)=O)cc2)nnc1-c1cnccn1	13
CC1CCN(c2ccccc2NC(=O)c2ccc([N+](=O)[O-])o2)CC1	25
NCCN=C1NS(=O)(=O)c2ccccc21	0.316
C=CCOc1ccccc1CN1CCC(n2nccc2NC(=O)C2CCOC2)CC1 (centres unmarked)	-21.5
